Hit rate of the full screen: of about 69,000 compounds, about 8,600 (12%) showed an effect of 50% or more. Shown is part of a subset that was picked to be rich in strong results.

This experiment has as its system Plasmodium berghei. The experiment in a line: Screen against P. berghei liver stage (PbLuc), transformed with Luciferase, at 10uM. Type of experiment: functional, HepG2. To be noted: tested at 10 uM.
In the case of `CN(Cc1cccnc1)[C@@H]1CN(C(=O)c2ccco2)[C@@H]2CCCO[C@H]12`, the INHIBITION is 3.17%. Regarding `O=C(c1cccc2c1OCCO2)N1CCCC1c1noc(C2CC2)n1` (configuration not stated), the INHIBITION is recorded as 2.3%. In the case of `CCc1c(C)nc(C2CCCN2C(=O)c2cc(C)no2)nc1O` (configuration not stated), the INHIBITION worked out at 30.4%. Then `CC(=O)N1CCN(Cc2cccc3c2sc2ccccc23)CC(O)C1` (configuration not stated), with 84.6%; and `O=C(COc1ccccc1Br)N1CCOc2ccncc21`, with 9.35%; and `CC(C)N(C)Cc1ncn2c1CN(S(=O)(=O)c1cccs1)CCC2`, with 38.5%. As to `COc1ncc(C2(O)CCN(Cc3ccc(F)c(F)c3)CC2)c(OC)n1`, the INHIBITION came out at 57.5%. In the case of `CNc1ncc(CN(C)C(=O)c2cccc(CC3CCNCC3)c2)cn1`, the INHIBITION came out at 19.1%.

For the compound `Cc1cc(CN2CCCCC2Cn2cncn2)no1` (configuration not stated), the INHIBITION is given as 20.8%. Then `CCc1nc(CN(C(C)=O)C2CCN(CCc3cccs3)C2)no1` (configuration not stated), with 36.1%. As for `Cn1nc2c(cc1=O)CN(c1ncnc3ccsc13)CC2`, the INHIBITION stood at 34.6%.

As to `Cc1nc(N2CCC(CN3CCCC3)CC2)c2cnn(C)c2n1`, the INHIBITION turned out to be 57.2%.

With `O=C(NCC1(c2ccc(F)cc2)CCCC1)N1CCOC(CO)C1` (configuration not stated), the INHIBITION is on record as -14.3%. Regarding `Cc1ccccc1NC(=O)NCC(C)(O)c1cccs1` (configuration not stated), the INHIBITION was determined as 48.8%. Take `CCC(NC(=O)C1CCN(S(C)(=O)=O)CC1)c1ccc(C)cc1C` (configuration not stated): the INHIBITION worked out at 88%.

On to `O=C(CN1CCc2cncnc2C1)NC(C1CC1)C1CC1`, for which the INHIBITION turned out to be 57%. As for `Fc1ccccc1C(CNc1ccncn1)N1CCCC1` (configuration not stated), the INHIBITION was found to be 43.4%. On to `O=S(=O)(N1CCCC1)N1C[C@@H](c2cccc(F)c2)[C@@H]2NCCCCC[C@H]21`, for which the INHIBITION is reported as 43.6%. With `CN1CCC(n2cc3nc(N)[nH]cc-3c2=O)CC1`, the INHIBITION is reported as 43.3%. For the compound `COC(=O)N1CCC2(CC1)N=C(CCC(C)C)NC2=O`, the INHIBITION was 76.7%. Consider `CCOCC1CN(C(=O)c2ccoc2C)Cc2cnn(C)c21` (configuration not stated), for which the INHIBITION was 23.3%.

For the compound `O=C(NC1CC1)C1CCc2nnc(-c3cccc(C(F)(F)F)c3)n21` (configuration not stated), the INHIBITION is 17.6%. Consider `COc1cccc(-n2nnc(C(=O)N3CCC(C(N)=O)CC3)c2C)c1`, for which the INHIBITION was 13.115%.

In the case of `O=C(CCN1CCCC(CC2CC2)(C(=O)O)C1)NC1CCCC1` (configuration not stated), the INHIBITION was found to be 60.7%. For `CC(C)CC(=O)N1CC(=O)c2sc(Nc3ccc(F)cc3F)nc2C1` the value was 63.4%; for `Cc1ccc(CN2CC[C@@H](N3CCOCC3)[C@@H]2Cc2cccnc2)o1`, 12.1%. As to `CN1CCCCCC1C(=O)N1CCCN(c2ccccc2)CC1` (configuration not stated), the INHIBITION amounted to 45.6%. For `CC(C)NC(=O)[C@H]1C[C@@H]2[C@@H](C1)OCCN2Cc1ccco1` the value was 7.24%; for `Cc1cc(NCCc2c(C)n[nH]c2C)nc(-c2cccnc2)n1`, 16.69%; for `NC(=O)c1nc(-c2ccc(Cl)cc2Cl)oc1N`, -63.4%. In the case of `CCN1CC(C(=O)NCc2ccc3c(c2)nc(C)n3C)CCC1=O` (configuration not stated), the INHIBITION is 11.9%. As to `COc1ccc(F)cc1C(=O)C1CCCN(Cc2cnc(C)s2)C1` (configuration not stated), the INHIBITION was 47.2%. In the case of `Cc1cnn(CC2CN(Cc3nc(-c4cccnc4)no3)CCO2)c1` (configuration not stated), the INHIBITION is reported as -4.94%.

On to `Cc1cc(CCC(=O)N2CCCC2)nc(C2CCCN2)n1` (configuration not stated), for which the INHIBITION is recorded as 24.8%. `CC(=O)c1ccc(NC(=O)N(CCN(C)C)Cc2ccc(C)s2)cc1`: the INHIBITION came to 26.6%. With `CCc1nc(CN(C)c2nccc(N3CCCC(O)C3)n2)no1` (configuration not stated), the INHIBITION is given as 20.3%. Take `CN(C)c1ncc(-c2cc(C(=O)NC(C)(C)CO)n(CC3CC3)c2)cn1`: the INHIBITION was determined as -21.1%. Then `COc1ccc2nnc(CCC(=O)NCc3cccn3C)n2n1`, with 9.57%. Then `COCCc1noc(CN2CCC(c3ccccc3C(=O)O)C2)n1` (configuration not stated), with 35.7%; and `COc1cccc(C(=O)Nc2ccc(OC3CCN(C)CC3)cc2)c1`, with 49.2%; and `O=C(NCc1nnc2n1CCC2)N1CCC2(CCCCC2)CC1`, with 75.7%. For the compound `Cc1nc(C2CCNC2)nc2c1CCC(=O)N2C` (configuration not stated), the INHIBITION is 17.265%. For the compound `Cn1ncc(N2CCOC(CCNC(=O)NC(C)(C)C)C2)cc1=O` (configuration not stated), the INHIBITION came out at 71.2%.

Take `Cc1n[nH]c(C)c1CN(C)C(C(=O)O)c1c(F)cccc1OC(C)C` (configuration not stated): the INHIBITION is 40.6%. Take `O=C(CC1CC1)NC1CCc2c(ccc(=O)n2CC2CC2)C1` (configuration not stated): the INHIBITION is -5.63%. With `Cc1ccc(C)c(-n2ncc(NC(=O)NC3(C)CCOC3)c2C)c1` (configuration not stated), the INHIBITION is 33.2%. `COc1ccc(C(CO)NC(=O)Nc2cccc(C(C)=O)c2)cc1` (configuration not stated): the INHIBITION was -6.51%. Consider `O=S(=O)(c1ccccc1)N1C2CCC(O)(CC2)C1CN1CCOCC1` (configuration not stated), for which the INHIBITION was determined as 23.7%. As to `Cc1cc(NC(=O)CNC2CCc3ncnn3C2)no1` (configuration not stated), the INHIBITION is reported as 17.4%. For `COc1ccccc1CCNC(=O)NCC(=O)Nc1cccnc1` the value was -21.8%. On to `CCc1c(C)nc(N)nc1N1CCCC(c2nc(CCOC)no2)C1` (configuration not stated), for which the INHIBITION was determined as 68.6%. For `CN(Cc1ccccc1)C(=O)CS(=O)(=O)Cc1ccc(Cl)c(Cl)c1` the value was -35.7%. Then `O=C(NCC1CCCO1)c1cc(COc2ccccc2F)[nH]n1` (configuration not stated), with 16.8%; and `Cn1cc(CCNCc2cc(Cl)c3c(c2)OCCO3)cn1`, with -9.4%; and `COc1cc2nc(NCCNS(C)(=O)=O)cc(C)c2cc1OC`, with 50.3%. For `CN(C)Cc1cccc(-c2cccnc2C(=O)NCc2ccccn2)c1` the value was 14.85%. With `CCOc1ccc(Cl)c(C(=O)NC)n1`, the INHIBITION is reported as 49%.

(Values after ChEMBL document CHEMBL4513216, “Probing the Open Global Health Chemical Diversity Library for Multistage-Active Starting Points for Next-Generation Antimalarials” (ACS Infect Dis, 2020).)
